Drawing on PubChem BioAssay (EPA / NIEHS), this text covers outcome and AC50 for 23 compounds.

The structures appear in SMILES notation. Results filed as inconclusive are left out. Calls of active or inactive are those of the source. The calls were made as follows, unless noted: active = hit-call score of the fitted dose curve at least 0.9, where 1 is the maximum; inconclusive = response in the unintended direction; inactive = score below 0.9.

Assay [1] is described as follows: CCTE_Shafer_MEA_acute_AB: CCTE's Alamar Blue Assay for Cytotoxicity in the Neural Acute Assay, Shafer Lab (AID 2284069).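 Also: active compounds lower the viability signal compared with DMSO wells.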 The essentials:
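Resazurin reduction (CellTiter Blue, 1:6 in fresh medium) read at ex 544/em 590 nm marks viability loss relative to DMSO. Cells: primary rat cortical neuron networks on microelectrode arrays, treated after baseline recording at 13 or 15 days in vitro.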
On the technique in general: Resazurin is reduced to fluorescent resorufin, in cell work by metabolically active cells.

Assay [2] is described as follows: CCTE_Shafer_MEA_acute_LDH: CCTE's Lactate Dehydrogenase Assay for Cytotoxicity in the Neural Acute Assay, Shafer Lab (AID 2284086).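 Also: active means LDH release rises above DMSO vehicle level.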 The essentials: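 Medium from rat cortical neuron MEA cultures sampled right after the 40 min compound-exposure recording; released LDH measured by absorbance at 490 nm. Analyzed as signal gain relative to DMSO.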
Assay [3] can be described thus: CCTE_Shafer_MEA_dev_bursting_electrodes_number: CCTE's Neural Network Formation Assay for Number of Bursting Electrodes, Shafer Lab (AID 2284043). The method, boiled down:
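Primary rat cortical neurons were cultured on PEI-coated 48-well MEA plates (16 electrodes/well) and exposed from plating through day 12, with compound renewed at feeds on DIV 5 and 9. Electrodes bursting ≥1 per 2 min were counted on DIV 5, 7, 9, 12; trapezoidal AUC taken.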

The nature of assay [4]: CCTE_Shafer_MEA_dev_per_burst_interspike_interval: CCTE's Neural Network Formation Assay for Burst Interspike Interval, Shafer Lab (AID 2284044; active = hit-call score of the fitted dose curve at least 0.9, where 1 is the maximum; inactive = score below 0.9;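 also: mean spike spacing inside bursts as AUC over recordings on days 5 7 9 12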). The method, boiled down:
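Spontaneous activity of maturing rat cortical networks is recorded on DIV 5, 7, 9 and 12 under chronic compound exposure beginning at plating. Endpoint: burst interspike interval well-mean, collapsed into trapezoidal AUC and fitted in the negative direction relative to DMSO.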

Assay [5] is described as follows: CCTE_Shafer_MEA_dev_burst_duration_mean: CCTE's Neural Network Formation Assay for Mean Burst Duration, Shafer Lab (AID 2284045; active = hit-call score of the fitted dose curve at least 0.9, where 1 is the maximum; inactive = score below 0.9). The method, boiled down: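 Primary rat cortical neurons on PEI-coated 16-electrode MEA wells, exposed from plating through day 12 with compound renewed at DIV 5 and 9; spontaneous activity recorded days 5, 7, 9, 12. Well-mean burst duration collapsed as trapezoidal AUC, fitted for loss versus DMSO.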

Assay [6] in a line: CCTE_Shafer_MEA_dev_interburst_interval_mean: CCTE's Neural Network Formation Assay for Mean Interburst Interval, Shafer Lab (AID 2284046; active = hit-call score of the fitted dose curve at least 0.9, where 1 is the maximum; inactive = score below 0.9;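 also: curve fitted for decrease in interburst interval relative to DMSO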). The essentials: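 Primary rat cortical neurons on PEI-coated 48-well MEA plates (laminin added with cells at plating) (16 electrodes/well), exposed from plating day 0 with renewal at DIV 5 and 9. Mean inter-burst interval averaged over bursting electrodes, AUC across days 5, 7, 9, 12; DMSO baseline.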

The nature of assay [7]: CCTE_Shafer_MEA_dev_inter_network_spike_interval_mean: CCTE's Neural Network Formation Assay for Mean Inter-network Spike Interval, Shafer Lab (AID 2284047; active = hit-call score of the fitted dose curve at least 0.9, where 1 is the maximum; inactive = score below 0.9). The method, boiled down:
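Mean time between consecutive network-spike peaks, recorded extracellularly (adaptive spike detection) on DIV 5, 7, 9 and 12, summarized as trapezoidal AUC. Rat cortical cultures on MEAs dosed continuously days 0–12, re-dosed at feeds; loss-of-signal fit relative to DMSO.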

Assay [8] is described as follows: CCTE_Shafer_MEA_dev_network_spike_number: CCTE's Neural Network Formation Assay for Number of Network Spikes, Shafer Lab (AID 2284048; active = hit-call score of the fitted dose curve at least 0.9, where 1 is the maximum; inactive = score below 0.9;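 also: synchronized bursts across electrodes counted on days 5 7 9 12 and integrated as AUC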). The method, boiled down: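 Primary rat cortical neurons were seeded at 1.5 x 10^5 cells/well on PEI-coated 16-electrode MEA wells with laminin, exposed from plating day 0, compound renewed at DIV 5 and 9. Network spikes were recorded on days 5, 7, 9, 12 and summarized as trapezoidal AUC versus DMSO.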

Assay [9] is described as follows: CCTE_Shafer_MEA_dev_network_spike_peak: CCTE's Neural Network Formation Assay for Mean Number of Electrodes in Network Spike, Shafer Lab (AID 2284049; active = hit-call score of the fitted dose curve at least 0.9, where 1 is the maximum; inactive = score below 0.9). The method, boiled down: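 Continuous 12-day exposure of rat cortical cultures, starting at plating, on MEA plates. Endpoint: electrodes participating in network-spike peaks, AUC across DIV 5–12, DMSO as negative control.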

Assay [10] in a line: CCTE_Shafer_MEA_dev_spike_duration_mean: CCTE's Neural Network Formation Assay for Mean Spike Duration, Shafer Lab (AID 2284051; active = hit-call score of the fitted dose curve at least 0.9, where 1 is the maximum; inactive = score below 0.9). The essentials: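 Spontaneous activity was recorded on days 5, 7, 9 and 12 from rat cortical cultures grown on microelectrode arrays and dosed continuously from day 0, with media and compound renewed after the DIV 5 and 9 recordings. Network-spike duration was collapsed by area under the curve.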

Assay [11] is described as follows: CCTE_Shafer_MEA_dev_network_spike_duration_std: CCTE's Neural Network Formation Assay for Standard Deviation of Network Spike Duration, Shafer Lab (AID 2284052; active = hit-call score of the fitted dose curve at least 0.9, where 1 is the maximum; inactive = score below 0.9;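 also: hits are decreases in network spike duration SD versus DMSO vehicle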). The essentials: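 Network spike duration variability was collapsed across recordings on days 5, 7, 9 and 12 by trapezoidal area-under-curve and fitted downward against DMSO. Cultures were rat cortical neurons on PEI-coated MEA plates, dosed continuously from plating, refed with compound DIV 5/9.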

Assay [12] in a line: CCTE_Shafer_MEA_dev_per_network_spike_spike_number_mean: CCTE's Neural Network Formation Assay for Mean Number of Spikes in a Network Spike, Shafer Lab (AID 2284053; active = hit-call score of the fitted dose curve at least 0.9, where 1 is the maximum; inactive = score below 0.9). The method, boiled down:
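Mean spike count within each network spike, taken in a 0.05 s window at its peak, was recorded on days 5, 7, 9 and 12 and integrated as trapezoidal area under the curve. Rat cortical cultures on MEA plates received continuous compound from day 0, refreshed at medium changes on DIV 5 and 9.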

The nature of assay [13]: CCTE_Shafer_MEA_dev_per_network_spike_spike_percent: CCTE's Neural Network Formation Assay for Percent of Spikes in a Network Spike, Shafer Lab (AID 2284054; active = hit-call score of the fitted dose curve at least 0.9, where 1 is the maximum; inactive = score below 0.9). The essentials:
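Primary rat cortical neurons on 16-electrode MEA wells (PEI-coated, laminin at plating), exposed from day 0 with renewal at DIV 5 and 9; spikes within 0.05 s of network-spike peaks over total spikes, AUC across days 5, 7, 9, 12.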

Assay [14] in a line: UKN5_HCS_SBAD2_cell_viability: Viability Assessment in the University of Konstanz (UKN) Leist Lab Neurite Outgrowth Assay in human iPSC-derived immature Dorsal Root Ganglia Neurons (UKN5) (AID 2284056; active = hit-call score of the fitted dose curve at least 0.9, where 1 is the maximum; inactive = score below 0.9). The essentials:
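iPSC-derived immature peripheral neurons (SBAD2) seeded on Matrigel with CHIR99021, SU5402 and DAPT, dosed 1 h later for 24 h. Viability from Hoechst H-33342 and calcein-AM live staining, high-content imaging; bidirectional fit versus DMSO.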

Assay [15] in a line: CCTE_Shafer_MEA_dev_LDH: CCTE's Lactate Dehydrogenase Assay for Cytotoxicity in the Neural Network Formation Assay, Shafer Lab (AID 2284068).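 Also: exposure for twelve days from plating with re-dosing on DIV 5 and 9.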 The method, boiled down: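 Primary rat cortical neurons were cultured on PEI-coated MEA plates and exposed from plating through day 12, with compound renewed at medium changes on DIV 5 and 9. LDH activity was read spectrophotometrically; loss of signal versus DMSO indicates reduced viability.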

The nature of assay [16]: UKN5_HCS_SBAD2_neurite_outgrowth: University of Konstanz (UKN) Leist Lab Neurite Outgrowth Assay in human iPSC-derived immature Dorsal Root Ganglia Neurons (UKN5) (AID 2284070; active = hit-call score of the fitted dose curve at least 0.9, where 1 is the maximum; inactive = score below 0.9). The conditions noted are these: actives raise or lower the signal. The essentials:
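SBAD2 iPSC-derived immature peripheral neurons on Matrigel, 100.000 cells/cm2, medium with CHIR99021 (1.5 uM), SU5402 (5 uM), DAPT (5 uM); compound added 1 h post-seeding for 24 h. Calcein-AM neurite area by high-content imaging; Hoechst H-33342 viability; bidirectional fit vs DMSO.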

A short description of assay [17]: CCTE_Shafer_MEA_dev_mutual_information_norm: CCTE's Neural Network Formation Assay for Mutual Information Normalization, Shafer Lab (AID 2284091; active = hit-call score of the fitted dose curve at least 0.9, where 1 is the maximum; inactive = score below 0.9). The essentials: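 Rat cortical cultures, 48-well MEA, continuous exposure DIV 0–12 with full media/compound change DIV 5 and 9. Readout: inter-electrode mutual information, AxIS adaptive spike detection; AUC across DIV 5/7/9/12 recordings; DMSO baseline, negative fitting direction.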

Assay [18] has as its system DIO2 (gene 1734). Description: CCTE_GLTED_hDIO2: CCTE's human Deiodinase 2 (DIO2) Inhibition Assay, Great Lakes Toxicology and Ecology Division (GLTED) Lab (AID 2284050). The method, boiled down:
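Cell-free human DIO2 incubated 3 h with chemical; liberated iodide quantified by Sandell-Kolthoff absorbance. Triplicate plates; loss of signal fitted vs DMSO.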

Assay [19] relates to DIO3 (gene 1735). Description: CCTE_GLTED_hDIO3: CCTE's human Deiodinase 3 (DIO3) Inhibition Assay, Great Lakes Toxicology and Ecology Division (GLTED) Lab (AID 2284055).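 As to AC50: potency is for inhibition seen as loss of released iodide signal.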 The method, boiled down:
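Human DIO3 from an adenovirus expression system is incubated 3 h with test chemical. Released iodide is quantified by Sandell-Kolthoff absorbance, in triplicate plates. Loss of signal is fitted relative to DMSO.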

Assay [20] can be described thus: CCTE_Shafer_MEA_dev_AB: CCTE's Alamar Blue Assay for Cytotoxicity in the Neural Network Formation Assay, Shafer Lab (AID 2284083).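 Also: resazurin reduction fluorescence as viability of cultured neurons; twelve days of exposure from plating with re-dosing on DIV 5 and 9.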 The essentials:
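Resazurin fluorescence, relative to DMSO, gauges viability after twelve days of exposure that began at plating of rat cortical neurons (1.5 x 10^5 cells/well, 48-well MEA); treatment renewed with full medium exchange on DIV 5 and 9.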

In the case of `CN(C)C(=O)NC1(c2ccccc2)CCN(CCC[C@]2(c3ccc(Cl)c(Cl)c3)CCCN(C(=O)c3ccccc3)C2)CC1`, the call in assay [1] and in [2] was inactive.
For `O=C1NC(=O)C(c2ccccc2)(c2ccccc2)N1`, the compound was called inactive in assay [3], in assay [4], in [5], in assay [6], in assay [7] and in assay [8]. For the same compound, the result in assay [9], in assay [10], in assay [11], in [12], in assay [13] and in assay [14] was inactive. The outcome in assay [15], in assay [16] and in assay [17] was inactive.
On to `Nc1nc(=S)c2[nH]cnc2[nH]1`, for which the compound was classed as inactive in assay [1] and in assay [2].
Turning to `Cc1cc(Cc2ccc(N)c(C)c2)ccc1N`, the compound was classed as inactive in [1] and in [2].
On to `CC(C)NCC(O)c1ccc(O)c(O)c1` (stereo not drawn), for which the compound was classed as inactive in [1] and in assay [2].
On to `O=C1OC(c2ccc(O)cc2)(c2ccc(O)cc2)c2ccccc21`, for which, in assay [1], the compound was called inactive.
Usually AC50 stands for the concentration giving half of the maximal activity seen. `CC(=O)O[C@]1(C(C)=O)CC[C@H]2[C@@H]3C=C(Cl)C4=CC(=O)[C@@H]5C[C@@H]5[C@]4(C)[C@H]3CC[C@@]21C`: the outcome in assay [18] was inactive. For the same compound, the AC50 in assay [19] was 5.1 µM (active).
Turning to `OCC(O)CO`, the compound was classed as inactive in assay [3], in assay [4], in [5], in assay [6], in assay [7] and in assay [8]. Also, the result in [9], in assay [10], in assay [11], in assay [12], in assay [13] and in assay [20] was inactive. Moreover, the outcome in [17] was inactive.
Take `Cc1ccc(-c2cc(C(F)(F)F)nn2-c2ccc(S(N)(=O)=O)cc2)cc1`: the AC50 in assay [18] is 156 µM (active); in [19], 172 µM (active).
Take `CCCCCCCCCCCCCCCCO`: the compound was called inactive in assay [18] and in [19].
As to `O=C(O)CN(CC(=O)O)CC(=O)O`, the result in assay [2] was inactive.
For the compound `CCN(CC)CCOc1ccc(C(=C(Cl)c2ccccc2)c2ccccc2)cc1`, in [18], the AC50 is 53.3 µM (active). Also, the outcome in assay [1] and in assay [2] was inactive.
As for `S=c1[nH]c2ccccc2s1`, the AC50 is 53.4 µM (active) in [18] and 73.2 µM (active) in assay [19].
With `COc1ccc(OC(F)(F)F)cc1CN[C@H]1CCCN[C@H]1c1ccccc1`, the result in assay [1] and in assay [2] was inactive.
Take `CSc1ccc(Oc2ccc(S(N)(=O)=O)cc2CN(C)C)cc1C`: the compound was classed as inactive in assay [1].
As for `Cc1c(C)c2c(c(C)c1O)CCC(C)(COc1ccc(CC3SC(=O)NC3=O)cc1)O2` (stereo not drawn), the AC50 in assay [18] was 70.1 µM (active); in [19], 95.1 µM (active). In [1], the compound was classed as inactive.
Take `CCCCCCCCCCCCCCOS(=O)(=O)O`: the AC50 in assay [18] is 36.9 µM (active); in assay [19], 18.5 µM (active).
As for `CCc1cc(C2=C(C(=O)O)N(c3ccccc3C(F)(F)F)S(=O)(=O)c3ccccc32)cc2c1OCO2`, the result in [1] and in assay [2] was inactive.
Regarding `O=C(N[C@@H](c1ccccc1)[C@@H]1CCCCN1)c1cccc(C(F)(F)F)c1Cl`, the call in assay [1] and in assay [2] was inactive.
In the case of `Oc1ccc(O)cc1`, the result in assay [1] and in assay [2] was inactive.
On to `OCC(CO)n1cnc(-c2ccc(F)cc2)c1-c1ccnc(Oc2ccccc2)n1`, for which the outcome in assay [2] was inactive.
For the compound `CCCCCCC(C=O)=Cc1ccccc1`, the AC50 in [18] is 15.2 µM (active); in assay [19], 3.29 µM (active).
The matching figures for `O=C(Oc1ccccc1)c1cccc(C(=O)Oc2ccccc2)c1`: 42.3 µM (active) and 64.5 µM (active).
